From PubChem BioAssay (NCI)
“And” between values parts separate entries of the source, which are not always exact repeats. Equal entries are not always repeated. The panel holds about 83,000 compounds, 20% with a hit somewhere; the sample as a whole holds those more often.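 The endpoint reported here, percent growth, reads 100 for growth as untreated, 0 for no net growth and -100 for all cells dead.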 The source made the active and inactive calls. How the source made its calls: active means growth percent below 10; inactive means the rest.

Legend:
Assay in all cases: NCI-60 one-dose screen, 48 h (100 = growth as untreated, 0 = no growth, -100 = all killed)
NCI-H23 lung = tested on: NCI-H23 lung
NCI-H226 lung = tested on: NCI-H226 lung
NCI-H322M lung = tested on: NCI-H322M lung
HOP-62 NSCLC = tested on: HOP-62 NSCLC
NCI-H460 lung = tested on: NCI-H460 lung
HOP-92 NSCLC = tested on: HOP-92 NSCLC
NCI-H522 lung = settings: 10 µM unless noted
A549/ATCC NSCLC = tested on: A549/ATCC NSCLC
786-0 renal = tested on: 786-0 renal
COLO 205 colon = tested on: COLO 205 colon

Measured: growth

CCCCCCCCCCCCCCCC[N+](C)(C)C
inactive: A549/ATCC NSCLC; 10 µM unless noted 29.4%
active: HOP-62 NSCLC; 10 µM unless noted -76.6% and -23.9% | NCI-H460 lung; 10 µM unless noted -84% and 0.102% | HOP-92 NSCLC; 10 µM unless noted -45.3% and -18.4% | NCI-H522 lung -57.9% and -39.7% | 786-0 renal; 10 µM unless noted -83.5% and 4.56% | COLO 205 colon; 10 µM unless noted -74% and -89.8%
-54.8% (active) and 46.7% (inactive): NCI-H226 lung; 10 µM unless noted
-70% (active) and 60.7% (inactive): NCI-H322M lung; 10 µM unless noted
-83.6% (active) and 20.7% (inactive): NCI-H23 lung; 10 µM unless noted

CC[C@@H](C)C(=O)O[C@H]1[C@H](O)[C@H]2[C@@H](CN3C[C@@H](C)CC[C@H]3[C@@]2(C)O)[C@@H]2C[C@]34O[C@]5(O)[C@@H](OC(=O)[C@@](C)(O)CC)CC[C@@]3(C)[C@@H]5[C@@H](OC(C)=O)[C@@H](OC(C)=O)[C@H]4[C@@]21O
inactive: NCI-H23 lung; 10 µM unless noted 99.1% | NCI-H226 lung; 10 µM unless noted 81.2% | NCI-H322M lung; 10 µM unless noted 106% | HOP-62 NSCLC; 10 µM unless noted 82.8% | NCI-H460 lung; 10 µM unless noted 111% | HOP-92 NSCLC; 10 µM unless noted 90% | NCI-H522 lung 100% | A549/ATCC NSCLC; 10 µM unless noted 70.5% | 786-0 renal; 10 µM unless noted 101% | COLO 205 colon; 10 µM unless noted 92.1%

CC(=O)OCC1OC([S-])C(OC(C)=O)C(OC(C)=O)C1OC(C)=O.[Au+].c1ccc(CN2[CH-]N(Cc3ccccc3)C(c3ccccc3)=C2c2ccccc2)cc1
active: NCI-H23 lung; 4.75 µM 3.45% | NCI-H23 lung; 10 µM 2.04% | NCI-H226 lung; 4.75 µM 9.99% | HOP-62 NSCLC; 4.75 µM -12.6% | NCI-H460 lung; 4.75 µM 1.76% | HOP-92 NSCLC; 4.75 µM -24% | HOP-92 NSCLC; 10 µM -9.45% | A549/ATCC NSCLC; 4.75 µM 8.63% | 786-0 renal; 4.75 µM -33.7% | 786-0 renal; 10 µM -72.1% | COLO 205 colon; 4.75 µM -75.6%
inactive: NCI-H226 lung; 10 µM 92.1% | NCI-H322M lung; 4.75 µM 20.8% | NCI-H322M lung; 10 µM 57.5% | HOP-62 NSCLC; 10 µM 45.1% | NCI-H460 lung; 10 µM 29.2% | A549/ATCC NSCLC; 10 µM 59.2% | COLO 205 colon; 10 µM 13.6%

Cc1cc(Br)c([N+](=O)[O-])cc1[N+](=O)[O-]
inactive: NCI-H23 lung; 10 µM unless noted 98.6% | NCI-H226 lung; 10 µM unless noted 95.5% | NCI-H322M lung; 10 µM unless noted 132% | HOP-62 NSCLC; 10 µM unless noted 100% | NCI-H460 lung; 10 µM unless noted 97.5% | HOP-92 NSCLC; 10 µM unless noted 134% | A549/ATCC NSCLC; 10 µM unless noted 101% | 786-0 renal; 10 µM unless noted 103% | COLO 205 colon; 10 µM unless noted 72.9%
active: NCI-H522 lung -28%

CCN1C(=O)NC(=O)C(C)(N2C(=O)c3c(F)c(F)c(F)c(F)c3C2=O)C1=O (stereo not drawn)
active: HOP-92 NSCLC; 10 µM unless noted -42.6% | NCI-H522 lung -76.6% | COLO 205 colon; 10 µM unless noted -51.4%
inactive: NCI-H23 lung; 10 µM unless noted 32.3% | NCI-H226 lung; 10 µM unless noted 105% | NCI-H322M lung; 10 µM unless noted 96.7% | HOP-62 NSCLC; 10 µM unless noted 101% | NCI-H460 lung; 10 µM unless noted 22.8% | A549/ATCC NSCLC; 10 µM unless noted 43.1% | 786-0 renal; 10 µM unless noted 37.4%

CC1(C)S[C@H]2CC[C@H]3OC(=O)[C@@H]1N23
inactive: NCI-H23 lung; 10 µM unless noted 94.7% | NCI-H226 lung; 10 µM unless noted 98.1% | NCI-H322M lung; 10 µM unless noted 98.7% | HOP-62 NSCLC; 10 µM unless noted 104% | NCI-H460 lung; 10 µM unless noted 110% | HOP-92 NSCLC; 10 µM unless noted 77.9% | NCI-H522 lung 88.9% | A549/ATCC NSCLC; 10 µM unless noted 96.6% | 786-0 renal; 10 µM unless noted 106% | COLO 205 colon; 10 µM unless noted 137%

Cc1nc2ccccc2c(=O)n1-c1ccccc1F
inactive: NCI-H23 lung; 10 µM unless noted 100% | NCI-H226 lung; 10 µM unless noted 96.6% | NCI-H322M lung; 10 µM unless noted 111% | HOP-62 NSCLC; 10 µM unless noted 81.6% | NCI-H460 lung; 10 µM unless noted 105% | HOP-92 NSCLC; 10 µM unless noted 87.5% | NCI-H522 lung 88.1% | A549/ATCC NSCLC; 10 µM unless noted 76.2% | 786-0 renal; 10 µM unless noted 103% | COLO 205 colon; 10 µM unless noted 98.3%

COc1cc2c(c(OC)c1OC)-c1ccc(O)cc1[C@@H](NC(C)=O)CC2
active: NCI-H460 lung; 10 µM unless noted 5.66% and 0.839% | COLO 205 colon; 10 µM unless noted -32.6% and -83.8%
17% (inactive) and -32.6% (active): NCI-H522 lung
inactive: NCI-H23 lung; 10 µM unless noted 37.7% and 13.8% | HOP-62 NSCLC; 10 µM unless noted 37.8% and 21.6% | HOP-92 NSCLC; 10 µM unless noted 16.7% | A549/ATCC NSCLC; 10 µM unless noted 14.9% | 786-0 renal; 10 µM unless noted 29.2% and 32.5%
42.7% (inactive) and 1.84% (active): NCI-H322M lung; 10 µM unless noted
5.36% (active) and 46.3% (inactive): NCI-H226 lung; 10 µM unless noted

COc1cc(/C=C\[N+](=O)[O-])ccc1OCc1ccccc1
active: 786-0 renal; 10 µM unless noted -17.4%
inactive: NCI-H23 lung; 10 µM unless noted 34.6% | NCI-H226 lung; 10 µM unless noted 105% | NCI-H322M lung; 10 µM unless noted 94.5% | HOP-62 NSCLC; 10 µM unless noted 30.7% | NCI-H460 lung; 10 µM unless noted 62.4% | HOP-92 NSCLC; 10 µM unless noted 66.3% | NCI-H522 lung 73.5% | A549/ATCC NSCLC; 10 µM unless noted 64.7% | COLO 205 colon; 10 µM unless noted 32.7%

Nc1ccc2c(c1)Cc1cc(N)ccc1-2
inactive: NCI-H23 lung; 10 µM unless noted 92.3% | NCI-H226 lung; 10 µM unless noted 91.4% | NCI-H322M lung; 10 µM unless noted 90% | HOP-62 NSCLC; 10 µM unless noted 87.1% | NCI-H460 lung; 10 µM unless noted 93.1% | HOP-92 NSCLC; 10 µM unless noted 76.5% | NCI-H522 lung 92.8% | A549/ATCC NSCLC; 10 µM unless noted 84.3% | 786-0 renal; 10 µM unless noted 105% | COLO 205 colon; 10 µM unless noted 90%

Cc1ccc(NC2=N[C@]34CC(=O)CC[C@]3(C)[C@H]3CC[C@]5(C)C(=O)CC[C@H]5[C@@H]3C[C@@H]4S2)c(C)c1
active: 786-0 renal; 10 µM unless noted 5.54%
inactive: NCI-H23 lung; 10 µM unless noted 54.2% | NCI-H226 lung; 10 µM unless noted 72.8% | NCI-H322M lung; 10 µM unless noted 79.5% | HOP-62 NSCLC; 10 µM unless noted 45.7% | NCI-H460 lung; 10 µM unless noted 45.8% | HOP-92 NSCLC; 10 µM unless noted 65.9% | NCI-H522 lung 24.6% | A549/ATCC NSCLC; 10 µM unless noted 61.1% | COLO 205 colon; 10 µM unless noted 62.4%
